# Screens: PubChem BioAssay, National Center for Advancing Translational Sciences (NCATS)
# A selection: hits, their analogues and other compounds. The true share with any hit is near 2.8%.
# D3 antag: D3 dopamine receptor (human) antagonism | D3R cells, DiscoveRx beta-arrestin luminescence, antagonist mode; hits give low values | hit rate 2.5% among 360,000 | AID 652054 | max response, negative = inhibition, % | P35462; in the data active = max response below about -50%; inconclusive = no clear call, values can overlap the other calls; also: % is scaled to controls: 0 for no effect and ±100 for the full control effect
#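 Cells plated overnight at 1500 cells/well, then exposed to library compounds with dopamine controls for 90 minutes at 37 degrees C. DiscoveRx reagent added for 30–60 minutes at room temperature; luminescence read, quantitative HTS format.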
# B2AR arrestin: agonists driving beta-arrestin recruitment to human beta2-adrenergic receptor; Potency, µM (highest dose often 46.1 µM), for inactives: at the top dose activation, hits mostly activators; beta-arrestin recruitment to beta2AR, cell-based reporter; hit rate 0.02% among 330,000; P07550; AID 492947; active = well fitted activation curve with a large enough effect; inconclusive = small, poorly fitted or top-dose-only effect;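 also: potency is read from the fitted curve at half-maximal effect; 0% = DMSO controls and full agonism = EC100 isoproterenol or metaproterenol; nearly all actives have a fitted effect of over 65% in size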
# Target sequence (P07550 whole entry, looked up): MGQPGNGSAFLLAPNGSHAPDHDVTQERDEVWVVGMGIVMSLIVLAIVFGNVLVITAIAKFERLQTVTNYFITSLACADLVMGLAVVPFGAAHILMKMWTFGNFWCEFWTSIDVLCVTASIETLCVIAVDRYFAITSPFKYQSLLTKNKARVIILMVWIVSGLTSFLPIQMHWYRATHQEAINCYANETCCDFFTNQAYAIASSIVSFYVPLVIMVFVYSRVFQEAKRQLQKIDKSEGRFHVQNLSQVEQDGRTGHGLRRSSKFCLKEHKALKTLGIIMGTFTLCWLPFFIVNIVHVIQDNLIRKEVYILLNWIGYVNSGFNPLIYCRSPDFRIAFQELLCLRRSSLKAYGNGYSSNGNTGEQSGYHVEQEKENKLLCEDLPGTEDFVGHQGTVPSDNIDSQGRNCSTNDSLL
# Giardia kill: Giardia lamblia killing | hit rate 0.15% among 340,000 | AID 540267 | activity change, % at 7.66 µM, hits read low | Giardia lamblia trophozoite viability; in the data active = activity change below about -80%; inconclusive = between about -30% and that limit;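 also: parasites exposed to compound for two days anaerobically before the ATP read; % is scaled to controls: 0 for no effect and ±100 for the full control effect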
#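 Media and compound were dispensed first, then trophozoites at 100 cells/well; plates sat 48 hrs at 37 deg C without oxygen before ATP luminescence reagent was added and read after 15-30 min at room temperature.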
# D3 ag: activates the human D3 dopamine receptor; P35462; D3R DiscoveRx beta-arrestin cells, luminescence, 90 min; max activation, %; hit rate 0.58% among 410,000; in the data active = max activation above about 30%; also: 0% is about no effect
#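 Cells at 1500/well, incubated overnight, then treated with pinned compounds (dopamine as control) for 90 min at 37 degrees C. DiscoveRx reagent added for 30 - 60 minutes at room temperature; luminescence read.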
# Active calls of the source: *; ? = inconclusive; / = not tested or not shown; ! = repeats disagree.
SMILES,D3 antag,B2AR arrestin,Giardia kill,D3 ag
N/C(=N/OC(=O)c1cccc([N+](=O)[O-])c1)c1cccc([N+](=O)[O-])c1,-53*,0%,-3,-5
FC(F)(F)c1cc(-c2cccs2)nc(N2CCOCC2)n1,-58*,-1%,-1,5
Cc1cc(OCC(=O)NC2CCN(Cc3ccccc3)CC2)c2c(C)cc(=O)oc2c1,-63*,0%,8,-20
COc1ccc(N2CC(NC(=O)C3CCCCC3)CC2=O)cc1 (stereo unspecified),/,/,/,-6
CCOC(=O)N1CCN(CC(O)COc2c(C)cc(C)cc2C)CC1 (stereo unspecified),-15,0%,-3,4
O=C(Cc1ccc([N+](=O)[O-])cc1)N1CCN=C1SCc1ccccc1,3,-2%,-9,2
CC(C)C[C@H]1CNC(=S)N1CC1CCN(CCCCc2ccccc2)CC1,-91*,/,8,-45
Cc1ccc(Cl)cc1NC(=O)NCCN1CCCCC1,-67*,5%,20,-13
COc1ccc(S(=O)(=O)N(C)c2ccc(C(=O)N3CCCCC3)cc2)cc1,23,-1%,-15,38*
CCn1cc(Cl)c(C(=O)Nc2ccccc2C(N)=O)n1,-20,0%,1,48*
Cc1cccc(CN2CCN(c3ccccn3)CC2)c1,?,/,5,25
Cc1cccc(C)c1NC(=S)NNc1ncc(C(F)(F)F)cc1Cl,7,0%,-8,-2
O/C(=C\c1nc2ccccc2nc1/C=C(\O)c1ccccc1)c1ccccc1,-67*,0%,?,-5
COc1ccc(OC)c(CNC(=O)Cc2ccc(NC(=O)N3CCSc4ncccc43)cc2)c1,/,/,/,0
COc1ccc(-n2nc([N+](=O)[O-])c(=NCCC3=CCCCC3)n2O)cc1,3,0%,-91*,1
COCCn1c(C)cc(C(=O)COC(=O)c2ccc3ncsc3c2)c1C,-55*,0%,17,7
COc1ccc(-n2nc3c(N4CCC(C(=O)NCc5cccc(C)c5)CC4)nnc(C)c3c2C)cc1,-59*,0%,18,5
CC(/C=C/c1ccccc1)=N/NC(=O)c1cccc(Br)c1,-53*,-1%,5,-7
OC1(c2ccc(F)cc2)CCN(Cc2nnnn2Cc2cccs2)CC1,-86*,-1%,-10,-4
CCS/C(N)=N/N=C/c1cc(C)ccc1O,-53*,0%,-15,-6
CN(C)CCOc1ccc(-c2c(-c3ccccc3)sc3ccccc23)cc1,-16,0%,-12,-23
c1ccc2c(c1)CCN(CCCNc1nc3ccccc3n3cnnc13)C2,-109*,0%,-15,-20
Nc1c(CC(=O)O)cccc1C(=O)c1ccccc1,/,/,/,42*!
COC(=O)[C@H](CCSC)NC(=O)Cn1ccc(NC(=O)OCc2ccccc2)nc1=O,2,0%,0,-2
CCc1ccc(S(=O)(=O)NCc2cccs2)cc1,-65*,-1%,-4,-5
SMILES,D3 antag,B2AR arrestin,Giardia kill,D3 ag
Clc1ccc2nc(CN3CCCCCC3)cn2c1,-85*,0%,35,-5
Cc1cc(F)ccc1-c1cc(C(=O)NC2CCCCC2)[nH]n1,-83*,/,/,-22
COC(=O)[C@@]1(Cc2ccc(F)cc2)[C@H]2c3cc(C(=O)N(C)C)n(Cc4ccccn4)c3C[C@H]2CN1C(=O)c1ccccc1,-17,-1%,-30,-27
COCCCn1c(SCC(=O)Nc2ccc(F)cc2)nc2c(sc3ccccc32)c1=O,/,/,/,-19
COc1cc(O)cc(/C=C/c2ccccc2)c1,6,/,1,70*
O=C(CCc1nc(-c2ccccc2F)no1)NCc1ccco1,-88*,0%,10,1
O=C(CSc1nnc(-c2ccc(O)cc2)o1)c1ccc(Br)cc1,/,/,/,1
CC(=O)c1cccc(NC(=O)Nc2nnc(N3CCCC3)s2)c1,/,/,/,-9
CC(C)n1cc(CN2CCC(n3nccc3NC(=O)CCCc3ccccc3)CC2)cn1,-69*,0%,-7,-39
Fc1ccc(CN2CCCCCCC2)cc1,-26,0%,12,0
O=C(CN1CCCCC1)N1CCc2ccccc21,-86*,-1%,-4,-23
CCOC(=O)c1cc(NC(=O)COC)ccc1O,/,-1%,/,/
COc1ccc(C(CNC(=O)c2ccc(Cl)c(NC(=O)c3cccs3)c2)N2CCCC2)cc1 (stereo unspecified),-68*,0%,12,-30
O=[N+]([O-])c1ccc(N/N=C/c2cccc(O)c2O)cc1,-50*,3%,-23,1
Oc1ccc(-c2ccccc2)cc1CN1CCCCCC1,-93*,-1%,22,-18
COc1ccc(OCCN2CCN(C(=O)c3ccc(OC)cc3)CC2)cc1,0,0%,1,92*
N#Cc1ccccc1OCC(=O)N1CCN(c2ccccc2F)CC1,/,/,/,5
NC(=O)c1c(-c2cccs2)csc1N,-54*,0%,5,4
COc1ccc(NC(=O)CN2C(=O)CSc3ccc(S(=O)(=O)N(C)C)cc32)cc1Cl,/,/,/,-11
CC(=O)Nc1nc2ccccc2n1CCN(C)C,-15,3%,9,-3
COc1cc(OC)c(NC(=O)c2cnn(-c3ccccc3)c2-n2cccc2)cc1Cl,/,/,/,-8
COc1cccc(/C=C2\SC(N3CCC(C)CC3)=NC2=O)c1OC,-17,0%,7,-13
Cc1ccc(CN2CCN(/N=C\c3cccc([N+](=O)[O-])c3)CC2)cc1,-56*,0%,-4,-23
COc1cc(C#Cc2c(-c3cncn3C)n(C)c3ccc(-c4ccc(OC)c(OC)c4)cc23)cc(OC)c1,105,0%,0,70*
CCCCNCCCOc1cccc(Cl)c1Cl,-81*,0%,-2,-21
SMILES,D3 antag,B2AR arrestin,Giardia kill,D3 ag
COc1ccc(NS(=O)(=O)c2cc(C(=O)N3CCN(C/C=C/c4ccccc4)CC3)ccc2C)cc1,-8,0%,-1,49*
O=C(C[n+]1ccccc1)N/N=C/c1cc(Br)cc(Br)c1O,-165*,0%,10,-45
Nc1cc(=O)[nH]c(SCc2ccc(Cl)cc2Cl)n1,20,0%,-2,30*
Clc1ccccc1C1Nc2cccc3cccc(c23)N1,-19,?,2,0
O=C(Nc1cccc(NC(=O)c2cccs2)c1)c1ccc([N+](=O)[O-])o1,-5,0%,-89*,-4
CCOc1ccc(-c2cc3c(=O)n(Cc4nc(-c5ccc(OC(C)C)cc5)oc4C)ccn3n2)cc1Cl,/,/,/,-11
COc1ccc(S(=O)(=O)NCc2nc(-c3ccccc3)no2)cc1,/,/,/,3
O=C(NCCN1CCN(c2ccccc2)CC1)C1(S(=O)(=O)c2ccc(Cl)cc2)CC1,-53*,0%,-12,-1
CCCC(=O)NC(c1cccs1)c1cc([N+](=O)[O-])c2cccnc2c1O (stereo unspecified),?,0%,16,-18
CC(C)(C)c1ccc(OCC(O)CN2CCN(C(=O)c3ccccc3)CC2)cc1 (stereo unspecified),13,0%,3,-11
